# This is one part of a sample in which the strongest signals are shown more often than they occur.
# Key:
# Assay in all cases: glycan array binding signal (z-score within array); higher = stronger binding
# Conditions in all cases: glycan notation: IUPAC condensed, linker removed
# [1] = molecular target: Neu5Ac(a2-6)Gal(b1-4)GlcNAc(b1-3)Gal(b1-3)GlcNAc
# Method in brief: (§1)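 The binding signal is a Z-score computed within each array. Data were drawn from 3228 arrays in the Consortium for Functional Glycomics database, restricted to those with a known protein sequence. Scores were averaged over arrays of the same protein sequence at different concentrations or buffers, and over linkers, and negative values can be taken as non-binding.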
# [2] = molecular target: Neu5Ac(a2-6)Gal(b1-4)GlcNAc6S
# Method in brief: as §1
# [3] = molecular target: Neu5Ac(a2-8)Neu5Ac(a2-8)Neu5Ac
# Method in brief: as §1
# [4] = molecular target: Neu5Ac9Ac(a2-6)Gal(b1-4)GlcNAc
# Method in brief: as §1
binder,measurement,setting,value
Gal 1 (Canis lupus) (protein) MACGLVASNLSLKPGQCLRVQCEVVPEAKSFVLNLGKDGDNLCLHFNPRFEAHGDVNTIVCNSKDGGAWGEELRESAFPFQPGTVTEVCISFDQADLTIKLPDGYTFKFPNRLNLEAISYLAADGDMKIKCLAFD,glycan array binding signal (z-score),[1],-0.32
same,glycan array binding signal (z-score),[2],-0.332
same,glycan array binding signal (z-score),[3],-0.324
same,glycan array binding signal (z-score),[4],-0.303
